Test results taken from PubChem BioAssay AID1159580 (chemical genetic matrix, 2015).
Where “and” joins values, the source holds several entries; their conditions need not be identical. Identical values can stand only once. Screen size: about 5,500 compounds; about 2,000 (36%) were called active. Another 18% or so got no clear call; they are omitted. No stated cut-off is given here; in the data, active means normalized growth mostly below about 0.91 (no sharp cut-off); inconclusive means no clear call, values can overlap the other calls; inactive means mostly above about 0.92. This is one part of the list.

Assay: chemical genetic growth profiling, strain panel (AID 1159580);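 further: tested at 20 µM; growth read once vehicle control cultures reached saturation at 30 °C; 1 = growth at the plate median or of vehicle wells; lower values mean less growth of the strain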
Settings: S. cerevisiae deletion strains, growth OD

Measured: normalized growth

NCCCNCCSP(=O)(O)O
inactive: locus YAL013W, strain DEP1, active compounds read low 0.988 and 1.01 | locus YAL021C, strain ccr4, active compounds read low 0.985 | locus YAL026C, strain drs2, active compounds read low 0.976 | locus YAL030W, strain snc1, active compounds read low 0.968 | locus YAL040C, strain CLN3, active compounds read low 1 | locus YBL061C, strain skt5, active compounds read low 0.97 | locus YBR009C, strain hhf1, active compounds read low 0.988 | locus YBR021W, strain FUR4, active compounds read low 0.967 | locus YBR023C, strain chs3, active compounds read low 0.976 | locus YBR171W, strain sec66, active compounds read low 0.96 | locus YBR229C, strain ROT2, active compounds read low 1 | locus YBR231C, strain swc5, active compounds read low 0.975 | locus YBR279W, strain paf1, active compounds read low 0.995 | locus YCL011C, strain gbp2, active compounds read low 0.957 | locus YCL016C, strain dcc1, active compounds read low 0.982 | locus YCL029C, strain bik1, active compounds read low 0.988 | locus YCL061C, strain MRC1, active compounds read low 0.983 | locus YCL069W, strain vba3, active compounds read low 0.994 | locus YCR088W, strain abp1, active compounds read low 0.982 | locus YDL005C, strain med2, active compounds read low 0.969 | locus YDL035C, strain GPR1, active compounds read low 0.994 | locus YDL040C, strain nat1, active compounds read low 0.987 | locus YDL074C, strain BRE1, active compounds read low 0.993 | locus YDL101C, strain DUN1, active compounds read low 0.984 | locus YDL134C, strain PPH21, active compounds read low 0.994 | locus YDL185W, strain tfp1, active compounds read low 0.944 | locus YDL192W, strain arf1, active compounds read low 0.986 | locus YDR001C, strain nth1, active compounds read low 0.977 | locus YDR069C, strain doa4, active compounds read low 0.968 | locus YDR101C, strain arx1, active compounds read low 1 | locus YDR137W, strain rgp1, active compounds read low 0.968 | locus YDR150W, strain NUM1, active compounds read low 0.949 | locus YDR159W, strain sac3, active compounds read low 0.98 | locus YDR162C, strain NBP2, active compounds read low 0.992 | locus YDR195W, strain ref2 0.989 | locus YDR297W, strain sur2, active compounds read low 0.983 | locus YDR318W, strain mcm21, active compounds read low 0.986 | locus YDR334W, strain swr1, active compounds read low 0.933 | locus YDR335W, strain msn5, active compounds read low 0.981 | locus YDR388W, active compounds read low 1 | locus YDR392W, strain spt3, active compounds read low 0.927 | locus YDR502C, strain sam2, active compounds read low 0.993 | locus YEL003W, strain gim4, active compounds read low 0.988 | locus YEL037C, strain rad23, active compounds read low 0.981 | locus YEL061C, strain CIN8 (second series), active compounds read low 0.972 | locus YEL061C, strain CIN8, active compounds read low 0.998 | locus YER002W, strain NOP16, active compounds read low 0.997 | locus YER015W, strain faa2, active compounds read low 0.973 | locus YER016W, strain bim1, active compounds read low 0.991 | locus YER110C, active compounds read low 0.989 | locus YER111C, strain swi4, active compounds read low 0.988 | locus YER155C, strain BEM2 (second series), active compounds read low 0.983 | locus YER155C, strain BEM2, active compounds read low 0.942 | locus YER167W, strain BCK2, active compounds read low 0.991 | locus YFR010W, strain ubp6, active compounds read low 0.957 | locus YGL078C, strain dbp3, active compounds read low 0.987 | locus YGL086W, strain mad1, active compounds read low 0.978 | locus YGL167C, strain pmr1, active compounds read low 0.976 | locus YGL173C, strain kem1, active compounds read low 0.944 | locus YGL227W, strain vid30, active compounds read low 0.974 | locus YGL240W, strain doc1, active compounds read low 0.984 | locus YGL248W, strain PDE1, active compounds read low 1 | locus YGL253W, strain hxk2, active compounds read low 0.989 | locus YGR078C, strain PAC10, active compounds read low 0.984 | locus YGR135W, strain pre9, active compounds read low 0.984 | locus YGR229C, strain SMI1, active compounds read low 0.964 | locus YGR252W, strain gcn5, active compounds read low 0.978 | locus YHR013C, strain ard1, active compounds read low 0.981 | locus YHR027C, strain rpn1, active compounds read low 0.959 | locus YHR030C, strain SLT2, active compounds read low 0.993 | locus YHR079C, strain IRE1 (second series), active compounds read low 0.991 | locus YHR094C, strain hxt1, active compounds read low 0.979 | locus YHR129C, strain ARP1, active compounds read low 0.999 | locus YHR142W, strain chs7, active compounds read low 0.936 | locus YHR200W, strain rpn10, active compounds read low 0.983 | locus YIL066C, strain RNR3, active compounds read low 0.995 | locus YIL073C, strain SPO22, active compounds read low 0.941 | locus YIL125W, strain kgd1, active compounds read low 1 | locus YIR030C, strain dcg1, active compounds read low 0.998 | locus YJL092W, strain hpr5, active compounds read low 0.979 | locus YJL095W, strain BCK1 (second series), active compounds read low 0.983 | locus YJL095W, strain BCK1, active compounds read low 1.02 | locus YJL115W, strain asf1, active compounds read low 0.955 | locus YJL129C, strain trk1, active compounds read low 1 | locus YJL134W, strain LCB3, active compounds read low 0.989 | locus YJL154C, strain vps35, active compounds read low 0.972 | locus YJL164C, strain tpk1, active compounds read low 0.992 | locus YJL166W, strain qcr8, active compounds read low 0.956 | locus YJL168C, strain set2, active compounds read low 1 | locus YJL187C, strain SWE1 (second series), active compounds read low 0.99 | locus YJL187C, strain SWE1, active compounds read low 0.982 | locus YJR043C, strain POL32, active compounds read low 0.994
